Source: PubChem BioAssay (NCATS)
Inconclusive results are not listed. The list shows a part of the results. Entries that show only a call come without a potency. Activity calls are given as the source filed them. Unless noted, the call rests on the fitted dose curve; in most records, active means well fitted curve in the direction sought with a large enough effect; inconclusive means small, poorly fitted or top-dose-only effect, or another doubt; inactive means no such curve, though single readings can be large; an effect the other way counts as inactive or inconclusive.

What was measured:
[1] = molecular target: Mitogen-activated protein kinase 10 (Mus musculus) (UniProt Q61831); assay: JNK3 AlphaScreen Assay (AID 530; active means well fitted curve in either direction with a large enough effect, not every such curve was filed as active;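 further: kinase came from lysate of stimulated human HepG2 cells; signal reports phosphorylation of biotinylated GST-cJun 1-79 at Ser73 with 10 µM ATP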); details: JNK3 lysate, c-Jun phosphorylation; series mostly up to 57.1 µM
Summary of the method: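 Pre-activated (IL-1β/TNFα) JNK3 in HepG2 lysates phosphorylates biotin-GST-cJun(1-79), 10 uM ATP; anti-phospho-cJun(Ser73) AlphaScreen read at room temperature, pH 7.6 Tris buffer. Compounds pre-incubated 15 min as titrations.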

[2] = molecular target: Cytochrome P450 3A4 (Homo sapiens) (UniProt P08684); assay: qHTS Assay for Inhibitors and Substrates of Cytochrome P450 3A4 (AID 884); details: recombinant CYP3A4, Luciferin-PPXE luminescence; series mostly up to 57.1 µM; further: potency means the concentration at half of the fitted maximal effect; nearly all actives have a fitted effect of over 50% in size
Cytochrome P450 3A4 (Homo sapiens), sequence (P08684 whole entry, looked up): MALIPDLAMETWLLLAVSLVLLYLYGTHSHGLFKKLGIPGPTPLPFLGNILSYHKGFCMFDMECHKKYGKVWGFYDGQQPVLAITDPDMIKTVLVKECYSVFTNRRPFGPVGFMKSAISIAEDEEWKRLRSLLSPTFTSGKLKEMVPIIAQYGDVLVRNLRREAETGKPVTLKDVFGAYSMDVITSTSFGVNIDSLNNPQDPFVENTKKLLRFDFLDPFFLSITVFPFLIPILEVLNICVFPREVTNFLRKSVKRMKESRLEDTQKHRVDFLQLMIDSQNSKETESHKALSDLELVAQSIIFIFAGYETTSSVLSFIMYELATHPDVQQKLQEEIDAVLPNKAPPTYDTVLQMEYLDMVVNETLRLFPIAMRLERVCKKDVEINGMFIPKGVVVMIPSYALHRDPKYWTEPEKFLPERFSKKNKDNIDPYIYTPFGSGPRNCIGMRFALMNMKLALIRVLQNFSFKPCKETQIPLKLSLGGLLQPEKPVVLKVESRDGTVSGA
Summary of the method: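 20 nM human CYP3A4 with 25 uM Luciferin-PPXE (at KM) in 200 mM KPO4, preincubated 10 min with compound; NADPH regeneration started a 60 min RT reaction. Luciferin detected by luminescence, normalized to 57 uM ketoconazole as full inhibition.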

[3] = molecular target: Cytochrome P450 3A4 (Homo sapiens) (UniProt P08684); assay: qHTS Assay for Activators of Cytochrome P450 3A4 (AID 885); details: recombinant CYP3A4, Luciferin-PPXE luminescence, 60 min; series mostly up to 57.1 µM; further: nearly all actives have a fitted effect of over 65% in size
Summary of the method: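 20nM CYP3A4 + 25uM Luciferin-PPXE (=KM), 200mM KPO4; cpd 10 min RT; NADPH regen, 60 min RT; stop w/ detection buffer, 20 min; luminescence. Normalized to 57 uM ketoconazole.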

[4] = molecular target: DNA dC->dU-editing enzyme APOBEC-3G (Homo sapiens) (UniProt Q9HC16); assay: qHTS for inhibitors of Vif-A3G interactions: Validation (AID 588379); details: Vif-A3G protein interaction assay; series mostly up to 46.1 µM
DNA dC->dU-editing enzyme APOBEC-3G (Homo sapiens), sequence (Q9HC16 whole entry, looked up): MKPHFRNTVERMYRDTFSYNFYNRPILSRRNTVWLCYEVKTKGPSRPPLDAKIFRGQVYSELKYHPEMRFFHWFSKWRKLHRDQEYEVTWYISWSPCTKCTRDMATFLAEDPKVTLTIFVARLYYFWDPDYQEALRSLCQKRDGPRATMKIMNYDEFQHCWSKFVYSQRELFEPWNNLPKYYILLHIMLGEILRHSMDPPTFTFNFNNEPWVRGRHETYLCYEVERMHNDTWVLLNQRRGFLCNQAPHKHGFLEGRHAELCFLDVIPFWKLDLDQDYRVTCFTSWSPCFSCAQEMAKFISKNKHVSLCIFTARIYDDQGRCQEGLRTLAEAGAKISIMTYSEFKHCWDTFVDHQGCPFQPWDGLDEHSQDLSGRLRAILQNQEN
Summary of the method: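 HeLa cells stably expressing Vif and A3G-eYFP, 700 cells/well, incubated overnight at 37 deg C, then exposed to compound overnight at 37 deg C. Inhibition of Vif-mediated degradation read as increased yellow fluorescence (Ex 488/Em 500-530) by laser-scanning cytometry.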

[5] = molecular target: Lethal(3)malignant brain tumor-like protein 1 (Homo sapiens) (UniProt Q9Y468); assay: qHTS Assay for the Inhibitors of L3MBTL1: Hit Validation (AID 540279); details: L3MBTL1 methyl-lysine binding inhibition, biochemical qHTS; further: potency means the concentration at half of the fitted maximal effect; nearly all actives have a fitted effect of over 70% in size
Lethal(3)malignant brain tumor-like protein 1 (Homo sapiens), sequence (Q9Y468 whole entry, looked up): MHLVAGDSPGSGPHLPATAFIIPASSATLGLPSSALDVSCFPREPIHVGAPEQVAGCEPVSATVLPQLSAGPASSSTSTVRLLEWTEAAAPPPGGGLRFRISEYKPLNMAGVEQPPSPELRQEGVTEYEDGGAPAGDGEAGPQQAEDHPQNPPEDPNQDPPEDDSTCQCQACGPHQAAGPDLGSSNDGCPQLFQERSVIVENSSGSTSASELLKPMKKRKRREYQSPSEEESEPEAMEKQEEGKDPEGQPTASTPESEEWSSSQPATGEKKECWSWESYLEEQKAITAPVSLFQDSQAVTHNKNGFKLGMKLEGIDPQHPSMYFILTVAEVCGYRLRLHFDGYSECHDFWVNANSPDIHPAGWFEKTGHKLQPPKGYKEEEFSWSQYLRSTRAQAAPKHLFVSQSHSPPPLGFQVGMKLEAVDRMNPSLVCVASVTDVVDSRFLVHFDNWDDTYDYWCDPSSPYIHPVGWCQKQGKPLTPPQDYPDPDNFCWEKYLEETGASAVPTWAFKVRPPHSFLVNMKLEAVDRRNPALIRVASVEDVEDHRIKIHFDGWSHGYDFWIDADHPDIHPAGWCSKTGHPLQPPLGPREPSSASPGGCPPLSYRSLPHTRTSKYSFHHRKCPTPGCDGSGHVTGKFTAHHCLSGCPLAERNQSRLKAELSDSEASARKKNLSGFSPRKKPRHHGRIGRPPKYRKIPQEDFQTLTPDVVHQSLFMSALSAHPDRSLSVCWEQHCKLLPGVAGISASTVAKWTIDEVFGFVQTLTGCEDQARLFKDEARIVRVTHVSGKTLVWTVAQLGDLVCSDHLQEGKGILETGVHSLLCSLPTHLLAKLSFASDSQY
Summary of the method: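 L3MBTL1 (50 nM final) preformed 30 min with biotinylated H3(1-15)K9me1 peptide (75 nM), then compound 30 min at room temperature. Streptavidin donor and nickel chelate acceptor AlphaScreen beads (10 ug/mL each final) added for 30 min before read.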

[6] = qHTS Assay for the Inhibitors of L3MBTL1: Hit Validationin AlphaScreen Counterscreen (AID 602224); details: signal inhibition; series mostly up to 57.1 µM
Summary of the method: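 Bead-bridging control using 1 nM b-His6 linking streptavidin donor and nickel chelate acceptor beads (10 ug/mL each, final). Compound exposure 15 min, then beads, 30 min dark incubation at room temperature before AlphaScreen reading.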

[7] = molecular target: DNA polymerase iota (Homo sapiens) (UniProt Q9UNA4); assay: qHTS for Inhibitors of Polymerase Iota: Confirmatory Assay for Cherry-picked Compounds (AID 720496); details: Pol iota primer extension, TAMRA/BHQ fluorescence; further: potency means the concentration at half of the fitted maximal effect
DNA polymerase iota (Homo sapiens), sequence (Q9UNA4 whole entry, looked up): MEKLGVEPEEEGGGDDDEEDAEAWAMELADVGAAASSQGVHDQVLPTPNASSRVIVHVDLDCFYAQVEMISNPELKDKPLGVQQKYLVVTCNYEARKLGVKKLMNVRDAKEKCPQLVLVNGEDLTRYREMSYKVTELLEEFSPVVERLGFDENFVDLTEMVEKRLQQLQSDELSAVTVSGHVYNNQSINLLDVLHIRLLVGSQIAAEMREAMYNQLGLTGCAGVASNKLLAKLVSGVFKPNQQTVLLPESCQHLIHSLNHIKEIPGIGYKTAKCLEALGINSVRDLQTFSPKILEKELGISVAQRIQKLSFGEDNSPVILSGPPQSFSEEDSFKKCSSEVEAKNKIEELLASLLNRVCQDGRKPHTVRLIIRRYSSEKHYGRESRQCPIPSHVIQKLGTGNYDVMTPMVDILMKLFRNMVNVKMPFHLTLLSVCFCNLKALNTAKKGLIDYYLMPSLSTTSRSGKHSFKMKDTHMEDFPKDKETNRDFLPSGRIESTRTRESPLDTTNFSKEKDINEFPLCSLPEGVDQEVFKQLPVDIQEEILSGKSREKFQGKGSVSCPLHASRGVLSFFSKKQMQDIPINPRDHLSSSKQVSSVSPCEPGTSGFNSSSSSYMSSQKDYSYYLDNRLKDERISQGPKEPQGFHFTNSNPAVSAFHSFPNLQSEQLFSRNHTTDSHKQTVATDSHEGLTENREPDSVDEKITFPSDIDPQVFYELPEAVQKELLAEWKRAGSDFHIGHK
Summary of the method: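 Recombinant human Pol iota (10 nM) was preincubated with compound for 15 min at room temperature, then 50 nM final primer/template substrate was added; the substrate carried a TAMRA-labeled reporter strand and a BHQ-2-quenched template. Fluorescence was read at 0 and 10 min.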

[8] = molecular target: DNA polymerase kappa (Homo sapiens) (UniProt Q9UBT6); assay: qHTS for Inhibitors of Polymerase Kappa: Confirmatory Assay for Cherry-picked Compounds (AID 720501); details: purified Pol-kappa, fluorescent strand-displacement substrate; further: potency means the concentration at half of the fitted maximal effect
DNA polymerase kappa (Homo sapiens), sequence (Q9UBT6 whole entry, looked up): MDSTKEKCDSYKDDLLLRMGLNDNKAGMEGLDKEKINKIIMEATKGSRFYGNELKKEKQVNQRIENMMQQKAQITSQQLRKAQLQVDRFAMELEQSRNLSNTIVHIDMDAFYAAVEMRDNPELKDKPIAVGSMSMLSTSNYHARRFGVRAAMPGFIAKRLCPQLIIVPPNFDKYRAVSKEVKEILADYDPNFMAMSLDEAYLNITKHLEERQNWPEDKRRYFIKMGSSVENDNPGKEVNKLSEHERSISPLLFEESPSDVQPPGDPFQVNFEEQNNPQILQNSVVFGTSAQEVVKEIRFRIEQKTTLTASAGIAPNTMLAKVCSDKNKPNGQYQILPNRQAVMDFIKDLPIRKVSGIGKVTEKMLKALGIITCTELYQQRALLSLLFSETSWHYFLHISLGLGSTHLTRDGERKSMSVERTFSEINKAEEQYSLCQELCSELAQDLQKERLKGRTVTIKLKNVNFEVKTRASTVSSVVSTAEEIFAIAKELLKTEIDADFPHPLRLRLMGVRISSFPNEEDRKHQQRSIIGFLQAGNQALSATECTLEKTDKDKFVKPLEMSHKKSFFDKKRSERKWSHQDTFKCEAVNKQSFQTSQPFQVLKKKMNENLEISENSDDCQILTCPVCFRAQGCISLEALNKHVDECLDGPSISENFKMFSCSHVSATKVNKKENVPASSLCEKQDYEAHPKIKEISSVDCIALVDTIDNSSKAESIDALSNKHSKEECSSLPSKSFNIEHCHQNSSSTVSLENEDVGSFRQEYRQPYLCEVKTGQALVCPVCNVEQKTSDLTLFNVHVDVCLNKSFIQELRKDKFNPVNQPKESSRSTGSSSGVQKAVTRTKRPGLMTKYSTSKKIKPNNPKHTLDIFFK
Summary of the method: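 10 nM human Pol-kappa was preincubated with compound 15 min at room temperature, then 50 nM (final) primer/template substrate with TAMRA-labeled reporter strand and BHQ-2-labeled template added. Fluorescence (Ex 525, Em 598 nm) read at 0 and 10 min.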

[9] = molecular target: DNA polymerase eta (Homo sapiens) (UniProt Q9Y253); assay: qHTS for Inhibitors of Polymerase Eta: Confirmatory Assay for Cherry-picked Compounds (AID 720502); details: Pol eta primer extension, TAMRA/BHQ fluorescence, 10 min; further: potency means the concentration at half of the fitted maximal effect
Summary of the method: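 Strand-displacement fluorescence (525 nm excitation, 598 nm emission) was read kinetically at 0 and 10 min after adding 50 nM final TAMRA-reporter/BHQ-2-template substrate. Beforehand, 10 nM Pol eta had been exposed to compound for 15 min at room temperature.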

[10] = molecular target: RecQ-like DNA helicase BLM (Homo sapiens) (UniProt P54132); assay: qHTS for Inhibitors of WRN Helicase: BLM Helicase Counterscreen for WRN Inhibitors (AID 720503); details: Recombinant BLM helicase DNA unwinding, red fluorescence; series mostly up to 57.1 µM; further: nearly all actives have a fitted effect of over 60% in size
RecQ-like DNA helicase BLM (Homo sapiens), sequence (P54132 whole entry, looked up): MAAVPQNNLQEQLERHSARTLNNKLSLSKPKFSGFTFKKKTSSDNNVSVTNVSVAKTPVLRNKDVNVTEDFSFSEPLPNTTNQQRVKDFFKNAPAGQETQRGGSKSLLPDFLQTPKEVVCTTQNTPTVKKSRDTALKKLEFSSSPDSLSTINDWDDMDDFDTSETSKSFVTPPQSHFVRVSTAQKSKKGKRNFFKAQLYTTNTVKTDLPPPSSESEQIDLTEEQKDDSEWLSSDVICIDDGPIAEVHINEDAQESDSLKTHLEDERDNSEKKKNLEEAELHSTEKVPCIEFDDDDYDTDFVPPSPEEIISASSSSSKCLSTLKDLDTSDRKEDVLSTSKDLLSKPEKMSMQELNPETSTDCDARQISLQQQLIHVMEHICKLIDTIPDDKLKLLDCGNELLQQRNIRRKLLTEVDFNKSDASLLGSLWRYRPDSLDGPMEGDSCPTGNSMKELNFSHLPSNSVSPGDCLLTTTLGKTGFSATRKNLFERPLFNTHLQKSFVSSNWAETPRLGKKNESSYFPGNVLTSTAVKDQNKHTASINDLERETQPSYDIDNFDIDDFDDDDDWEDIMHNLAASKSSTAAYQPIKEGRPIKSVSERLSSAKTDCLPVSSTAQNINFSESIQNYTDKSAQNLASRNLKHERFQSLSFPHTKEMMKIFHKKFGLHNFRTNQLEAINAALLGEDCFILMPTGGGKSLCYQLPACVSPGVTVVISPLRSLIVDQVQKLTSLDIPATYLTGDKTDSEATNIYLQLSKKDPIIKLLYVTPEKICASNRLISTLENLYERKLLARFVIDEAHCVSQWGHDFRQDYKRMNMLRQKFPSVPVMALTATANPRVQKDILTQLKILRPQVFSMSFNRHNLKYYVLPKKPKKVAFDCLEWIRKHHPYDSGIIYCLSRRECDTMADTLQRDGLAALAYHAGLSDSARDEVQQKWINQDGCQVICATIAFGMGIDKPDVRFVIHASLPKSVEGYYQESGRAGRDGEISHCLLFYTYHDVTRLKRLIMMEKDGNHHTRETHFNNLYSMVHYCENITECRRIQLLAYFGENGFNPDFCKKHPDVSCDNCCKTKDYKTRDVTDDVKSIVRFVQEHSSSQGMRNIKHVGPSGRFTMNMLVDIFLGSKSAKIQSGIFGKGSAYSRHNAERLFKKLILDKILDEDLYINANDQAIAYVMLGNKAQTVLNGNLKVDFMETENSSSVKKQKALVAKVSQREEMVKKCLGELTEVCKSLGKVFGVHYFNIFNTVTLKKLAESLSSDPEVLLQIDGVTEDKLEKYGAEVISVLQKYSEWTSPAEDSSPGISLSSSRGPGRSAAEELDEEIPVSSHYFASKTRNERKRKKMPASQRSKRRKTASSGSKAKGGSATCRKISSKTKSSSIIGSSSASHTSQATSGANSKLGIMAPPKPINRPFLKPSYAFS
Summary of the method: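 BLM (1 nM) was preincubated with compounds for 15 min at room temperature in Tris-HCl pH 8.0, 50 mM NaCl, 2 mM MgCl2 buffer. Unwinding started with 100 nM DNA and 2 mM ATP (final); red fluorescence was read twice, 15 min apart.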

COC(=O)c1ccc(C(/C=C/[C@@H](C)C(=O)NCc2cc(C)n(C)n2)NC(=O)OCc2ccccc2)cc1 (some centres not stated)
outcome [1]: inactive
Potency [2]: 2 µM (active)
Potency [3]: inactive

COC(=O)CNC(=O)C1(C)C=CC2(CCCCC2)N1C(C)=O (configuration not stated)
outcome [1]: inactive
Potency [3]: inactive

CC(C)(C)NC(=O)C(c1ccc(I)cc1)N(CCN1CCOCC1)C(=O)CCCNC(=O)c1ccccc1 (configuration not stated)
outcome [1]: inactive
Potency [2]: 3.98 µM (active)
Potency [3]: inactive

COC(=O)c1ccc(C(NC(=O)OCc2ccccc2)/C(I)=C/[C@@H](C)C(=O)NCc2ccc(OC)c(O)c2)cc1 (some centres not stated)
outcome [1]: inactive
Potency [2]: 3.16 µM (active)
Potency [3]: inactive

CN(C)c1ccc(CNC(=O)C2(C)C=CCN2C(=O)c2ccccc2)cc1 (configuration not stated)
outcome [1]: inactive
Potency [2]: 10 µM (active)
Potency [3]: inactive

COC(=O)c1ccc(C(NC(=O)OCc2ccccc2)/C(=C/[C@@H](C)C(=O)NCc2ccccc2)c2cccnc2)cc1 (some centres not stated)
outcome [1]: inactive
Potency [2]: 3.98 µM (active)
Potency [3]: inactive

CC(=O)N1[C@H](C)C=C[C@]1(Cc1ccccc1)C(=O)O
outcome [1]: inactive
Potency [3]: inactive

CC(=O)N1CC=CC1(C)C(=O)NCC1CC1 (configuration not stated)
outcome [1]: inactive
Potency [3]: inactive

CC1(C(=O)NCCN2CCOCC2)C=CCN1C(=O)c1ccccc1 (configuration not stated)
outcome [1]: inactive
Potency [3]: inactive

C[C@]1(C(=O)NCCc2c[nH]c3ccccc23)C=C[C@@H](Cc2ccccc2)N1C(=O)c1ccccc1
outcome [1]: inactive
Potency [2]: 1.58 µM (active)
Potency [3]: inactive

CNC(=O)[C@]1(C)C[C@H]1[C@H](NC(=O)[C@]1(C)C[C@H]1[C@H](NC(=O)OCc1ccccc1)c1ccccc1)c1ccccc1
outcome [1]: inactive
Potency [2]: 15.8 µM (active)
Potency [3]: inactive

CC(=O)N1CC=CC1(CC(C)C)C(=O)NCc1ccccn1 (configuration not stated)
outcome [1]: inactive
Potency [3]: inactive

CC(=O)N1[C@H](C)C=C[C@]1(Cc1ccccc1)C(=O)NCCc1c[nH]c2ccccc12
outcome [1]: inactive
Potency [3]: inactive

C[C@H](CCC(=O)O)[C@H]1CC[C@@H]2[C@H]3CC[C@H]4C[C@H](O)CC[C@]4(C)[C@@H]3CC[C@@]21C
Potency [4]: inactive

O=C(COC(=O)c1ccc(F)cc1F)Nc1ncccn1
Potency [5]: 5.97 µM (active)
outcome [6]: inactive
Potency [7]: 21.2 µM (active)

CC[C@]12CCCN3CCc4c(n(c5ccccc45)C(=O)C1)[C@H]32
Potency [4]: inactive

COC(=O)N1[C@H](C)C=C[C@]1(Cc1ccccc1)C(=O)NCc1ccccn1
outcome [1]: inactive
Potency [3]: inactive

COCCNC(=O)Nc1ccc2nc(-c3ccco3)c(-c3ccco3)nc2c1
Potency [5]: 1.89 µM (active)
Potency [7]: 7.52 µM (active)
Potency [8]: 3.77 µM (active)
Potency [9]: 5.36 µM (active)

COC(=O)C1(C)C=CC2(CCCCC2)N1C(=O)c1ccccc1 (configuration not stated)
outcome [1]: inactive
Potency [3]: inactive

CC1=C(C(=O)OCc2ccccc2)C(c2ccc(C(F)(F)F)cc2)NC(=O)N1CCCCCC(=O)O (configuration not stated)
outcome [1]: inactive
Potency [3]: inactive

COc1ccc(CNC(=O)C(C)Cc2ccccc2)cc1O (configuration not stated)
outcome [1]: inactive
Potency [3]: inactive

C[C@H](C(=O)O)c1cccc(C(=O)c2ccccc2)c1
Potency [4]: inactive

COC(=O)CCCCCN1C(=O)NC(c2ccccc2)C(C(=O)OCc2ccccc2)=C1C (configuration not stated)
outcome [1]: inactive
Potency [3]: inactive

CNC(=O)[C@H](C)/C=C(\c1cccnc1)C(NC(=O)OCc1ccccc1)c1ccc(C(=O)OC)cc1 (some centres not stated)
outcome [1]: inactive
Potency [3]: inactive

CC(=O)N1CC=CC1(CC(C)C)C(=O)NCc1ccc(C)o1 (configuration not stated)
outcome [1]: inactive
Potency [3]: inactive

COCCNC(=O)C1(CC(C)C)C=CCN1C(=O)c1ccccc1 (configuration not stated)
outcome [1]: inactive
Potency [3]: inactive

CCCCCCN(C(=O)CCCCCN1C(=O)NC(c2ccc(-c3ccccc3)cc2)C(C(=O)OCc2ccccc2)=C1C)C(C(=O)NCCCC)c1cccc(C(=O)OC)c1 (configuration not stated)
outcome [1]: inactive
Potency [3]: inactive

COCCNC(=O)[C@H](C)/C=C/C(NC(=O)OCc1ccccc1)c1ccc(C(=O)OC)cc1 (some centres not stated)
outcome [1]: inactive
Potency [3]: inactive

CC(=O)N1CC=CC1(C)C(=O)O (configuration not stated)
outcome [1]: inactive
Potency [3]: inactive

COC(=O)[C@@]1(C)C=C[C@@H](Cc2ccccc2)N1C(C)=O
outcome [1]: inactive
Potency [3]: inactive

Cn1c2ccccc2c(=O)c2c(=O)n(Cc3ccco3)c(COc3ccccc3)nc21
Potency [5]: 7.52 µM (active)
outcome [6]: inactive
Potency [7]: 75.2 µM (active)

CSc1nnc(SCc2nc3sc(C(=O)O)c(C)c3c(=O)[nH]2)s1
Potency [5]: 0.532 µM (active)
Potency [7]: 18.9 µM (active)
Potency [10]: inactive

COC(=O)[C@@]1(C)C[C@@H]1[C@@H](NC(=O)[C@@]1(C)C[C@@H]1[C@@H](NC(=O)[C@@]1(C)C[C@@H]1[C@@H](NC(=O)[C@@]1(C)C[C@@H]1[C@@H](NC(=O)OCc1ccccc1)c1ccccc1)c1ccccc1)c1ccccc1)c1ccccc1
outcome [1]: inactive
Potency [3]: inactive

C[C@@H]1C=C[C@](Cc2ccccc2)(C(=O)NCCCNc2ncc(C(F)(F)F)cc2Cl)N1C(=O)c1ccccc1
outcome [1]: inactive
Potency [3]: inactive
